We go through six compounds from PubChem BioAssay (Tox21).

“And” between values parts separate entries of the source, which are not always exact repeats. Equal values may be shown once. Values without a mark were called inactive. Inconclusive results are not listed. The source made the active and inactive calls. Calls come from the whole dose curve; as a rule, active = well fitted curve in the direction sought with a large enough effect in the repeat runs; inconclusive = weak or mixed curves; inactive = no such curve, though single readings can be large; an effect the other way counts as inactive or inconclusive.

A short description of assay [1]: qHTS RealTime-Glo MT Cell Viability Assay in HepG2 cells - 8 hour (AID 1224873). Note: nearly all actives have a fitted effect of over 55% in size. Note: potency is the fitted concentration of half-maximal effect. In a few lines: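 HepG2 cells mixed with RealTime-Glo MT reagents (NanoLuc plus cell-permeant prosubstrate) were seeded at 600 cells/well, incubated 5 h at 37 C/5% CO2, then pinned with compounds in DMSO; nonlytic luminescence tracked viability during 40 h treatment.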
The nature of assay [2]: qHTS RealTime-Glo MT Cell Viability Assay in HEK293 cells - 40 hour (AID 1224874). Note: nearly all actives have a fitted effect of over 50% in size. Note: potency is the fitted concentration of half-maximal effect. The settings on record: RealTime-Glo luminescence; max response: stronger effect = lower value. In a few lines: (§1)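 600 cells/well were plated with the nonlytic NanoLuc/prosubstrate reagent, pre-incubated 5 h, then given 23 nL of compound in DMSO. Incubation at 37 C for 40 h, with luminescence from viable-cell-reduced substrate read repeatedly from 0 h.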

Assay [3] in a line: A CellTox Green Cytotoxicity Assay to monitor cytotoxicity in HEK293 cells - 24 hour (AID 1224875). For activity change: series mostly up to about 77 µM. Note: nearly all actives have a fitted effect of over 45% in size. Note: potency is the fitted concentration of half-maximal effect. Put shortly:
(§2)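 HEK293 cells, 600/well, were preincubated 5 hours and then exposed to compounds at 37 C for up to 40 hours. A cell-impermeant cyanine dye staining dead-cell DNA was read by fluorescence at 0, 8, 16, 24, 32 and 40 h time points.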

Assay [4] in a line: A CellTox Green Cytotoxicity Assay to monitor cytotoxicity in HepG2 cells - 16 hour (AID 1224876). Note: nearly all actives have a fitted effect of over 45% in size. Note: potency is the fitted concentration of half-maximal effect. In a few lines: (§3)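 HepG2 cells, 600/well, preincubated 5 h with CellTox Green dye, then exposed to Tox21 compounds in DMSO at 37 C for up to 40 h. Dead-cell DNA fluorescence read at the indicated time point.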
A short description of assay [5]: qHTS RealTime-Glo MT Cell Viability Assay in HepG2 cells - 32 hour (AID 1224877). Note: nearly all actives have a fitted effect of over 55% in size. Note: potency is the fitted concentration of half-maximal effect. Put shortly: (§4)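 Cells + NanoLuc/prosubstrate dispensed (600 cells/well) → 5 h at 37 C/5% CO2 → compounds in DMSO transferred → 40 h incubation at 37 C, luminescence read at 0, 8, 16, 24, 32, 40 h.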
A short description of assay [6]: A CellTox Green Cytotoxicity Assay to monitor cytotoxicity in HepG2 cells - 24 hour (AID 1224878). Note: nearly all actives have a fitted effect of over 45% in size. Note: potency is the fitted concentration of half-maximal effect. Put shortly: as §3
Assay [7] is described as follows: A CellTox Green Cytotoxicity Assay to monitor cytotoxicity in HepG2 cells - 40 hour (AID 1224879). Note: nearly all actives have a fitted effect of over 40% in size. Note: potency is the fitted concentration of half-maximal effect. In a few lines:
as §3

The nature of assay [8]: qHTS RealTime-Glo MT Cell Viability Assay in HEK293 cells - 0 hour (AID 1224880). Note: top concentration of the series differs between compounds; nearly all actives have a fitted effect of over 45% in size. Put shortly: as §1
A short description of assay [9]: A CellTox Green Cytotoxicity Assay to monitor cytotoxicity in HEK293 cells - 32 hour (AID 1224881). Note: nearly all actives have a fitted effect of over 40% in size. Note: potency is the fitted concentration of half-maximal effect. Put shortly: as §2
Assay [10] in a line: A CellTox Green Cytotoxicity Assay to monitor cytotoxicity in HepG2 cells - 0 hour (AID 1224882). Note: nearly all actives have a fitted effect of over 35% in size. Put shortly:
as §3

Assay [11] in a line: A CellTox Green Cytotoxicity Assay to monitor cytotoxicity in HepG2 cells - 32 hour (AID 1224883). Note: nearly all actives have a fitted effect of over 50% in size. Note: potency is the fitted concentration of half-maximal effect. Put shortly: as §3
Assay [12] in a line: A CellTox Green Cytotoxicity Assay to monitor cytotoxicity in HEK293 cells - 8 hour (AID 1224884). Note: nearly all actives have a fitted effect of over 35% in size. In a few lines:
as §2

Assay [13] can be described thus: qHTS RealTime-Glo MT Cell Viability Assay in HepG2 cells - 16 hour (AID 1224885). Note: nearly all actives have a fitted effect of over 50% in size. Note: potency is the fitted concentration of half-maximal effect. In a few lines: as §4
Assay [14] can be described thus: qHTS RealTime-Glo MT Cell Viability Assay in HEK293 cells - 24 hour (AID 1224886). For activity change, negative = cytotoxicity: top concentration of the series differs between compounds. Note: nearly all actives have a fitted effect of over 50% in size. Note: potency is the fitted concentration of half-maximal effect. In a few lines: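 Tox21 10K qHTS, HEK293, 600 cells/well, RealTime-Glo reagent co-dispensed with cells; 5 h preincubation, compound by pintool, 37 C, luminescence at 0–40 h.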
Assay [15] can be described thus: qHTS RealTime-Glo MT Cell Viability Assay in HEK293 cells - 8 hour (AID 1224887). For activity change, negative = cytotoxicity: top concentration of the series differs between compounds. Note: nearly all actives have a fitted effect of over 50% in size. Note: potency is the fitted concentration of half-maximal effect. Put shortly: as §1
Assay [16] can be described thus: A CellTox Green Cytotoxicity Assay to monitor cytotoxicity in HEK293 cells - 16 hour (AID 1224888). Note: nearly all actives have a fitted effect of over 35% in size. In a few lines: as §2
A short description of assay [17]: qHTS RealTime-Glo MT Cell Viability Assay in HepG2 cells - 0 hour (AID 1224889). Note: nearly all actives have a fitted effect of over 50% in size. Put shortly:
as §4

Assay [18] can be described thus: A CellTox Green Cytotoxicity Assay to monitor cytotoxicity in HepG2 cells - 8 hour (AID 1224890). Note: nearly all actives have a fitted effect of over 45% in size. In a few lines:
as §3

A short description of assay [19]: qHTS assay to identify small molecule antagonists of the estrogen receptor alpha (ER-alpha) signaling pathway using the BG1 cell line in the presence of 0.1 nM 17-beta-estradiol - cell viability counter screen (AID 1259241). Note: nearly all actives have a fitted effect of over 40% in size. In a few lines:
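Estradiol-stimulated (0.1 nM) VM7Luc4E2 cells exposed to compounds 22 hr; viability measured by fluorescence of cleaved CellTiter-Fluor substrate after 30 min.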

The nature of assay [20]: qHTS assay to identify small molecule antagonists of the androgen receptor (AR) signaling pathway using the MDA cell line in the presence of 0.5 nM R1881 - cell viability counter screen (AID 1259242). Note: nearly all actives have a fitted effect of over 45% in size. In a few lines:
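MDA-kb2 cells (MMTV-luciferase, AR/GR responsive) were treated with compounds plus 0.5 nM R1881 (final) for 16 hr at 37C, 0% CO2. Viability was then read in the same wells as live-cell protease fluorescence (CellTiter-Fluor, 30 min).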
% is set by controls: 0 for no effect and ±100 for the full control effect.

`O=C(O)c1cn(-c2ccc(F)cc2)c2cc(N3CCNCC3)c(F)cc2c1=O`: the Potency result in assay [1], in assay [3], in [4], in [5], in assay [6] and in assay [7] was “inactive” throughout. Further, the Potency result in assay [8], in assay [9], in assay [10], in assay [11], in [12] and in [13] was “inactive” throughout. Also, the Potency result in assay [14], in assay [15], in assay [16], in assay [17] and in assay [18] was “inactive” throughout. The max response in assay [2] is 4.85% and 19.5%.

As to `CCCCCCCCCCCC[N+](C)(C)C`, the Potency result in assay [1], in assay [3], in assay [8], in [10], in [12] and in assay [13] was “inactive” each time. The Potency entry in assay [15], in assay [16], in [17] and in assay [19] was “inactive” throughout. The Potency in assay [2] is 4.35 µM (active) and 9.77 µM (active); in assay [4], 43.6 µM (active); in assay [5], 48.9 µM (active) and 49 µM (active); in assay [6], 54.8 µM (active) and 54.9 µM (active) and 49 µM (active); in assay [7], 43.5 µM (active) and 43.6 µM (active) and 38.9 µM (active); in assay [9], 54.8 µM (active) and 17.4 µM (active) and 30.9 µM (active). The Potency in assay [11] was 43.5 µM (active) and 49 µM (active) and 43.6 µM (active); in [14] it was 4.89 µM (active).

For the compound `CCCCCCCCCCCCCCCCCl`, the values for the viability change, negative = cytotoxic in assay [1] and in assay [20] were 0.131% [at 15.8 µM] and -2.37% [at 19 µM], respectively. Further, the max response in assay [2] is 0.0293%. The activity change in [3] is 8.22% [at 15.8 µM, stronger effect = higher value]; in assay [16] it was 5.27% [at 15.8 µM, stronger effect = higher value]. In addition, the cytotoxicity increase in assay [4] is 3.3% [at 15.8 µM]; in assay [7] it was 1.26% [at 15.8 µM]; in assay [9] it was 8.79% [at 15.8 µM]; in [11], 1.23% [at 15.8 µM]; in assay [12], 2.79% [at 15.8 µM]; in [18], 3.53% [at 15.8 µM]. Besides, the activity change, negative = cytotoxic in assay [5] was 6.67% [at 15.8 µM]; in [13] it was 0.939% [at 15.8 µM]. The cytotoxicity in assay [6] is 2.62% [at 15.8 µM]; in assay [10], 7.68% [at 15.8 µM]. The activity change, negative = cytotoxicity in assay [8] is 2.19% [at 15.8 µM]; in assay [14] it was 0.956% [at 15.8 µM]; in assay [15], 1.34% [at 15.8 µM]; in assay [17] it was -0.916% [at 15.8 µM]; in assay [19] it was 9.43% [at 19 µM].

Take `CN(C)c1ccc2nc3ccc(=[N+](C)C)cc-3sc2c1`: the Potency in [1] was 9.39 µM (active) and 19.5 µM (active) and 19 µM (active); in assay [2] it was 1.67 µM (active) and 1.55 µM (active) and 2.68 µM (active); in assay [5] it was 21 µM (active) and 12.3 µM (active) and 19 µM (active); in assay [13], 14.9 µM (active) and 17.4 µM (active) and 19 µM (active); in assay [14], 2.36 µM (active) and 2.19 µM (active) and 2.68 µM (active); in assay [15], 2.97 µM (active) and 2.75 µM (active) and 3.01 µM (active). Further, the Potency entry in [3], in [4], in assay [6], in assay [7], in assay [8] and in assay [9] was “inactive” in each case. Also, the Potency result in [10], in assay [11], in assay [12], in assay [16], in assay [17] and in [18] was “inactive” in each case.

Consider `O=C(O)c1cccc(C(=O)O)c1`, for which the Potency entry in [1], in assay [3], in assay [4], in assay [5], in assay [6] and in [7] was “inactive” in each case. The Potency result in assay [8], in assay [9], in assay [10], in assay [11], in assay [12] and in assay [13] was “inactive” in each case. Further, the Potency entry in assay [14], in assay [15], in [16], in assay [17], in assay [18] and in [19] was “inactive” throughout. Further, the Potency entry in assay [20] was “inactive”. For the same compound, in [2], the max response is 5.05% and -3.16%.

Consider `Cc1cc(C(C)(C)C)c(O)c(C(C)(C)C)c1`, for which the Potency result in [1], in assay [4], in assay [5], in [6], in assay [7] and in assay [8] was “inactive” each time. Also, the Potency entry in [10], in assay [11], in assay [12], in assay [13], in assay [14] and in [15] was “inactive” each time. The Potency entry in assay [16], in assay [17], in assay [18] and in assay [20] was “inactive” each time. Further, the max response in assay [2] was -21.9% and 0.957% and 2.01%. Also, the Potency in assay [3] and in assay [9] was 49.1 µM (active) in each case.
